Data as given in PubChem BioAssay AID1159580 (chemical genetic matrix, 2015).
In all, about 5,500 compounds went through this assay and about 2,000 (36%) were called active. Not shown: some 18% with an inconclusive outcome. Cut-off read from the data, not from the text of the source: active = normalized growth mostly below about 0.91 (no sharp cut-off); inconclusive = no clear call, values can overlap the other calls; inactive = mostly above about 0.92. This is one part of the list.

Assay: chemical genetic growth profiling, strain panel (AID 1159580);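 note: tested at 20 µM; growth read once vehicle control cultures reached saturation at 30 °C; 1 = growth at the plate median or of vehicle wells; lower values mean less growth of the strain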
Details: S. cerevisiae deletion strains, growth OD
[1] = locus YHR030C, strain SLT2, hits give low values
[2] = locus YHR079C, strain IRE1, hits give low values
[3] = locus YJL095W, strain BCK1, hits give low values
[4] = locus YJR066W, strain TOR1, hits give low values
[5] = locus YLR113W, strain HOG1, hits give low values
[6] = locus YNL183C, strain NPR1, hits give low values
[7] = locus YOR231W, strain MKK1, hits give low values
[8] = locus YPL256C, strain CLN2, hits give low values

Measured: normalized growth

OC1(C(F)(F)F)CC(C23CC4CC(CC(C4)C2)C3)=NN1 (centres undefined)
inactive: locus YBL105C, strain PKC1, hits give low values 0.905 | locus YBR135W, strain CKS1, hits give low values 0.898 | locus YDL017W, strain CDC7, hits give low values 0.913 | locus YDR054C, strain cdc34, hits give low values 0.88 | locus YFR003C, strain YPI1, hits give low values 0.905 | locus YGR052W, strain FMP48, hits give low values 0.62 | locus YGR092W, strain DBF2, hits give low values 0.487 | [2] 0.645 | locus YHR082C, strain KSP1, hits give low values 0.688 | locus YJL128C, strain PBS2, hits give low values 0.946 | locus YJR066W, strain TOR1 (second series), hits give low values 0.718 | locus YKL048C, strain ELM1, hits give low values 0.884 | [6] 0.618 | locus YOL078W, strain AVO1, hits give low values 0.893 | locus YOL136C, strain PFK27, hits give low values 0.715 | [7] 0.637 | locus YPR106W, strain ISR1, hits give low values 0.915 | locus YPR111W, strain DBF20, hits give low values 0.875 | strain NNK1, hits give low values 0.921
active: locus YAR019C, strain CDC15, hits give low values 0.867 | locus YBR136W, strain MEC1, hits give low values 0.889 | locus YBR160W, strain CDC28, hits give low values 0.891 | locus YDL028C, strain MPS1, hits give low values 0.847 | locus YDL101C, strain DUN1, hits give low values 0.897 | locus YDL108W, strain KIN28, hits give low values 0.892 | locus YDL132W, strain cdc53, hits give low values 0.872 | locus YDL214C, strain PRR2, hits give low values 0.642 | locus YDR052C, strain DBF4, hits give low values 0.882 | locus YDR226W, strain ADK1, hits give low values 0.859 | locus YDR477W, strain SNF1, hits give low values 0.505 | locus YER123W, strain YCK3, hits give low values 0.435 | locus YER133W, strain GLC7, hits give low values 0.57 | locus YFL009W, strain cdc4, hits give low values 0.851 | locus YFL029C, strain CAK1, hits give low values 0.876 | locus YFR019W, strain FAB1, hits give low values 0.527 | locus YFR028C, strain CDC14, hits give low values 0.86 | locus YGR040W, strain KSS1, hits give low values 0.497 | [1] 0.183 | locus YHR205W, strain SCH9, hits give low values 0.531 | locus YIL147C, strain SLN1, hits give low values 0.889 | [3] 0.163 | locus YJL157C, strain FAR1, hits give low values 0.655 | locus YJR016C, strain ILV3, hits give low values 0.891 | [4] 0.411 | locus YKL067W, strain YNK1, hits give low values 0.634 | locus YKL101W, strain HSL1, hits give low values 0.716 | locus YKL193C, strain SDS22, hits give low values 0.888 | locus YKL203C, strain TOR2, hits give low values 0.555 | [5] 0.578 | locus YLR133W, strain CKI1, hits give low values 0.655 | locus YLR403W, strain SFP1, hits give low values 0.469 | locus YML070W, strain DAK1, hits give low values 0.643 | locus YMR001C, strain CDC5, hits give low values 0.881 | locus YMR205C, strain PFK2 (second series), hits give low values 0.735 | locus YMR277W, strain FCP1, hits give low values 0.863 | locus YNL006W, strain LST8, hits give low values 0.892 | locus YNL020C, strain ARK1, hits give low values 0.659 | locus YNL161W, strain CBK1, hits give low values 0.898 | locus YNL207W, strain RIO2, hits give low values 0.867 | locus YNL222W, strain SSU72, hits give low values 0.876 | locus YNL307C, strain MCK1 (second series), hits give low values 0.565 | locus YOR061W, strain CKA2, hits give low values 0.17 | locus YOR119C, strain RIO1, hits give low values 0.521 | locus YOR329C, strain SCD5, hits give low values 0.901 | locus YPL031C, strain PHO85, hits give low values 0.471 | locus YPL153C, strain RAD53, hits give low values 0.517 | locus YPL204W, strain HRR25, hits give low values 0.477 | locus YPL209C, strain IPL1, hits give low values 0.89 | [8] 0.64 | locus YPR025C, strain CCL1, hits give low values 0.893 | strain TSCII, hits give low values 0.858

CC(=O)OCC(=O)[C@@]1(O)[C@@H](C)CC2C3CCC4=CC(=O)C=C[C@]4(C)[C@@]3(F)[C@@H](O)C[C@@]21C (some centres undefined)
inactive: [1] 1.06 | [2] 1.05 | [3] 1.01 | [4] 1 | [5] 0.994 | [6] 0.991 | [7] 1.05 | [8] 1.06
